Values without a mark were called inactive. The rule behind the calls is not given here.

Sequence of Pantothenate synthetase (Mycobacterium tuberculosis (strain ATCC 25618 / H37Rv)) (P9WIL5 whole entry, looked up): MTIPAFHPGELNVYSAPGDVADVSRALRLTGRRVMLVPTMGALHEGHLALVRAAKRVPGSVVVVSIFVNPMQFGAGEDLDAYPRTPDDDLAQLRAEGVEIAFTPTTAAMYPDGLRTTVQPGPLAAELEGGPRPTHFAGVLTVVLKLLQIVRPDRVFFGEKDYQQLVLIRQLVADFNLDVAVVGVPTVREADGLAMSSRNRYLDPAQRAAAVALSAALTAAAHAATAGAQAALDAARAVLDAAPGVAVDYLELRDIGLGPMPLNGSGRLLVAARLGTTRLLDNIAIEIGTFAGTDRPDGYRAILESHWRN

The test has as its target Pantothenate synthetase (Mycobacterium tuberculosis (strain ATCC 25618 / H37Rv)) (UniProt P9WIL5). Put plainly: Recombinant Mtb pantothenate synthetase (PanC) inhibitors, coupled enzyme, confirmatory (AID 375).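 Note: 0% = full reaction with vehicle and 100% = no enzyme background.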 The conditions noted are these: coupled enzyme assay; at 10 µM, hits give high values.
As a reminder, the inhibition is how much of the control response was suppressed. In the case of `O=c1[nH]c2cccnc2n1Cc1ccco1`, the inhibition is 0%.

Take `COc1ccc(C2c3c(oc4ccccc4c3=O)C(=O)N2c2ccc(C)cn2)cc1OC` (centres undefined): the inhibition is 0%.

Take `COc1ccc(S(=O)(=O)n2nc(OC(=O)c3ccc(C)cc3)cc2N)cc1`: the inhibition was 5%.

Consider `C=CCn1c(COc2ccc(Cl)cc2)nnc1SCC(=O)N1CC(=O)Nc2ccccc21`, for which the inhibition was 0%.

As for `CCOc1ccc2c(c1)c1nnc(SCC(=O)N3CCC(C)CC3)nc1n2C`, the inhibition is 1%.

In the case of `COc1cccc(C(=O)Nc2cc(NC(=O)c3ccco3)ccc2OC)c1`, the inhibition was 3%.

On to `Cn1ccnc1SCC(=O)Nc1ccc2ccccc2c1`, for which the inhibition was 2%.

Take `COc1ccc(C(C(C(=O)c2cccs2)N2CCOCC2)N2CCOCC2)cc1OC` (centres undefined): the inhibition was 0%.

Turning to `CCN1CCN(c2nc3c(c(=O)[nH]c(=O)n3C)n2CCSc2nc3ccccc3s2)CC1`, the inhibition is 3%.

On to `O=C(NCC1CCCO1)C1CCC(CNS(=O)(=O)c2ccccc2)CC1` (centres undefined), for which the inhibition is 5%.

For the compound `CCOC(=O)c1c(NC(=O)CSc2nnc(-c3ccc(OC)cc3)o2)sc2c1CCC2`, the inhibition was 3%.

`O=C(COc1ccc(Cl)cc1)Nc1ncccn1`: the inhibition was 9%.

Consider `CC(C(N)=O)N1C(=O)C2C3C=CC(C3)C2C1=O` (centres undefined), for which the inhibition was 2%.

As to `Cc1cc2c(s1)c1cnn(CC(=O)NCCc3ccccc3)c(=O)c1n2C`, the inhibition is 0%.

As for `COc1ccc(-n2nnnc2SCC(=O)N2CCOCC2)cc1`, the inhibition is 3%.

In the case of `COc1ccc(-n2c(Cc3cccn3C)nnc2SCC(=O)Nc2cccc(C)c2C)cc1`, the inhibition is 0%.

Consider `CCCN(CCC)S(=O)(=O)c1ccc(NS(C)(=O)=O)cc1`, for which the inhibition is 0%.

Regarding `O=C(CN1CCN(Cc2ccccc2)CC1)Nc1ccc(Cl)cn1`, the inhibition is 3%.

Regarding `COc1ccc(-c2noc(-c3cc(Cl)ccc3Cl)n2)cc1OC`, the inhibition was 2%.

For `CCOc1ccc(Cn2nnc(C(=O)NCc3ccc(OC)cc3)c2N)cc1`, the inhibition was 2%.

In the case of `Cc1cc(NC(=O)CN2CCC(O)(c3cccc(F)c3)CC2)no1`, the inhibition was 0%.

Take `COc1ccc2nc3oc(C(=O)NC4CCN(Cc5ccccc5)CC4)cc3cc2c1`: the inhibition was 1%.

For `NS(=O)(=O)c1ccc(NCc2c(F)cccc2Cl)cc1`, the inhibition is 2%.

On to `Cc1cccc(NC(=O)CCn2ccnc2C)c1`, for which the inhibition was 0%.

`O=C(NCc1ccccn1)c1cccs1`: the inhibition is 0%.

For `CCOCCCNC(=O)C1CCN(S(=O)(=O)N(CC(C)C)CC(C)C)CC1`, the inhibition was 0%.

In the case of `COc1cc(S(=O)(=O)N2CCOCC2)ccc1NC(=O)COC(=O)c1ccccn1`, the inhibition was 0%.

Turning to `CCn1c(SCC(=O)Nc2cc(C)on2)nc2sc3c(c2c1=O)CCCC3`, the inhibition is 0%.

Regarding `NC1=NC(c2ccc(Cl)cc2)n2c(nc3ccccc32)N1` (centres undefined), the inhibition is 0%.

Turning to `Cc1ccc(Cn2c(CN3CCOCC3)nc3c2c(=O)n(C)c(=O)n3C)cc1`, the inhibition is 0%.

As for `CC(C)C[C@H](NC(=O)[C@@H]1O[C@H]1C(=O)O)C(=O)NCCCCN=C(N)N`, the inhibition is 1%.

In the case of `O=c1cc(-c2ccccc2)[nH]c2nc3ccccc3n12`, the inhibition was 0%.

Regarding `O=C(CCCc1cccs1)Nc1nc2c(s1)CCCC2`, the inhibition was 2%.

Take `CC(C)Cc1nc(S(=O)(=O)c2ccc(Cl)cc2)c(N2CCOCC2)o1`: the inhibition was 0%.

With `C(=N\n1cnnc1)/c1cccc(OCCOc2ccccc2)c1`, the inhibition is 0%.

Regarding `Cc1cccc(N2CCN(C(=O)c3ccc(NS(=O)(=O)c4c(C)noc4C)cc3)CC2)c1C`, the inhibition is 0%.

As for `O=C(Nc1ccc(NC(=O)c2ccco2)nc1)c1cccnc1`, the inhibition is 0%.

Consider `O=C(NC1CCCCCC1)C1CCCN(S(=O)(=O)c2cccs2)C1` (centres undefined), for which the inhibition was 0%.

For `COc1cccc(-c2cc(C(=O)Nc3c(C)nn(Cc4ccccc4)c3C)no2)c1`, the inhibition is 0%.

Values taken from PubChem BioAssay.
